Screens as filed in PubChem BioAssay.
PolyA inhibitor – inhibitors of polyadenylation in S. cerevisiae | S. cerevisiae SKY197-pL101 polyadenylation reporter, beta-gal luminescence; efflux-impaired pdr1/pdr3 knockout yeast; score 100 = 6 SD above DMSO | activity score, % at 12 µM | 0.02% of 300,000 active | AID 1875;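 active = lowest replicate activity score at least 50, where 100 means six control SD above control mean; inconclusive = lowest score under 50 but half or more replicates reach 50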;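 also: yeast exposed to compound for 9 h at 30 °C; higher score means more reporter readthrough which indicates perturbed polyadenylation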
NLRP3 yeast inh – inhibitors of NALP3 inflammasome in yeast; Yeast reconstituted NLRP3/ASC/caspase-1, beta-gal luminescence, 24 h; inhibition, % at 10 µM; 0.39% of 330,000 active;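 active = inhibition of 50% or more; inactive = inhibition below 50%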;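 also: plate controls were induced DMSO wells for no effect and uninduced yeast grown without galactose for full effect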
SUMO Mot1 rescue – inhibitors of SUMOylation pathway: yeast Mot1-301 growth rescue | S. cerevisiae Mot1-301 growth rescue, ATP luminescence, 38.5C; percent above DMSO median, 100 means doubled | growth rescue, % at 18.8 µM | 1% of 320,000 active | AID 2716;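 active = every valid replicate shows activation above 250% relative to neutral control wells; inactive = the rest, any valid replicate at or below 250%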;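 also: OY570 slx delta 5 strain wells were the positive control but not used for scaling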
NALP1 inh – blocks the NALP1 inflammasome reconstituted in yeast | AID 2071 | inhibition, % at 10 µM | 0.61% of 280,000 active | S. cerevisiae NALP1/ASC/caspase-1 growth, X-gal OD620, 72 h; in the data active = inhibition mostly above about 24%, no sharp cut-off; inactive = mostly below about 32%
Yeast Mot1 SUMO – SUMO pathway inhibitors in yeast Mot1-301 growth. shares compounds with SUMO Mot1 rescue. S. cerevisiae Mot1-301 galactose growth, ATP luminescence, 24 h; -100 = growth of slx-deleted rescue strain. growth activity, percent, % at 42 µM. 2,300 tested, under 10 active. AID 493004;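 active = Signal drops as the depositor expects, and the fitted half-maximal dose is no more than ten times the top valid tested dose; inconclusive = Poor fit, or a flat curve whose signal drops by 30% to 70%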;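 also: more negative values mean stronger growth rescue toward the control strain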
NALP3 confirm – NALP3 inhibition confirmation in yeast; shares compounds with NLRP3 yeast inh; inhibition, % at 10 µM; yeast expressing human NALP3, luminescence; 81% of 1,300 active; AID 435006; in the data active = inhibition above about 48%
Casp1-ASC yeast – active in yeast caspase-1-ASC counter-screen for NALP3 inhibitors; yeast expressing Caspase-1-ASC, luminescence counter screen; AID 488784; shares compounds with NLRP3 yeast inh; inhibition, % at 10 µM; 66% of 1,000 active
NALP3 retest – yeast NALP3 inhibition, confirmed on retest; shares compounds with NLRP3 yeast inh; yeast expressing human NALP3, luminescence read-out; inhibition, % at 10 µM; 53% of 1,000 active; AID 488794
Active calls of the source: *; ? = inconclusive; / = no result given; + = active, no number; ! = a repeat was not active. Compounds with a hit are over-represented: about 1.8% of the library has one in this group of screens. Rule as the data show it, unless noted: active = inhibition above about 50%; inactive = the rest.

SMILES	PolyA inhibitor	NLRP3 yeast inh	SUMO Mot1 rescue	NALP1 inh	Yeast Mot1 SUMO	others
C[C@]12CCC3C(CC[C@H]4C[C@@H](O)CC[C@]34C)C1C[C@@H](Br)[C@@H]2O (some centres undefined)	/	47.8	7.9	/	/
CN1C(=O)C(=Cc2ccc(N3CCCCC3)o2)C(=O)N(C)C1=S	-17.1	41.7	848.0*	13.3	0.1
COC(=O)C1=C(c2ccc(OC(F)(F)F)cc2)C[C@@H]2CC[C@H]1N2C(=O)NCCc1ccccc1	/	10.6	-12.4	/	/
COC(=O)C1=C(c2cccc(C#N)c2)C[C@@H]2CC[C@H]1N2C(=O)NC1CC1	/	-3.2	14.4	/	/
N=c1c[n+](C2CCCCC2)[n-]o1	?	11.2	483.9*	-1.9	0.6
C[C@]12CCC3C(CC[C@H]4C[C@@H](O)[C@H](O)C[C@]34C)C1CC[C@@H]2O (some centres undefined)	/	55.2*	31.0	/	/	NALP3 confirm=60.1*
C[C@H]1CC[C@@H]2N(C1)C[C@H]1[C@@H]3C[C@H]4[C@@H](CC(=O)[C@H]5C[C@@H](O)CC[C@@]54C)[C@@H]3CC[C@H]1[C@]2(C)O	-19.7	6.1	-2.0	-0.8	/
COc1cccc(NC2=NCCCS2)c1	5.1	9.2	13.9	-35.6	/
Cn1c(O)c(C(c2ccccn2)c2c(O)n(C)c(=S)n(C)c2=O)c(=O)n(C)c1=S	17.2	7.9	476.6*	-1.6	0.5
CC(C)(C)c1nc(N2CCN(C(=O)c3ccco3)CC2)c2nnn(Cc3ccccc3Cl)c2n1	7.8	17.4	3.0	5.3	/
CCOP(=O)(Cc1cc(C(=O)CC)c(C)o1)OCC	12.5	19.6	657.5*	14.2	0.2
C[C@]12CC[C@@H](O)C[C@@H]1CC[C@@H]1[C@@H]2CC[C@]2(C)[C@@H](O)CC[C@@H]12	-13.9	53.2*	4.1	32.9	/	NALP3 confirm=66.3*;Casp1-ASC yeast=56.5*;NALP3 retest=49.0
O=C1NC(=O)[C@]2(Cc3ccccc3N3CCN(c4ccccc4)CC32)C(=O)N1c1ccccc1 (some centres undefined)	-9.8	13.3	16.0	-14.2	/
CC(C)Oc1ccc(C2(C#N)CC[N+](C)(C)CC2)cc1	10.9	16.6	670.3*	15.6	0.6
C[C@]12C[C@@H](O)[C@H](O)CC1=CCC1C2CC[C@]2(C)C(=O)CCC12 (some centres undefined)	/	27.0	-3.3	/	/
C[C@]12CCC3C(CC[C@H]4C[C@@H](O)CC[C@]34C)[C@H]1CC[C@H]2O (some centres undefined)	/	51.1*	-9.4	/	/	NALP3 confirm=57.5*
O=Cc1cn(Cc2c(F)cccc2Cl)c2ccccc12	-20.4	21.1	6.6	8.3	/
CN1C(=O)NC(=O)[C@]2(Cc3ccccc3N3CCN(c4ccccc4)CC32)C1=O (some centres undefined)	10.1	10.1	663.1*	-9.0	0.8
Fc1ccc2c(c1)nnn2C1CCN(Cc2nnnn2C2CCCCC2)CC1	-5.6	0.8	732.6*	4.6	-0.1
O=C1C2CCCN2C(c2cccs2)N1c1ccccn1 (centres undefined)	16.9	-1.8	3.8	17.5	/
CCN(CC)c1ccc(N=Cc2c(O)n(Cc3ccccc3)c(=O)[nH]c2=O)cc1	-0.4	1.5	385.1*!	5.3	-0.2
Cc1ccccc1NC1=NCCCS1	6.8	-10.7	469.1*	24.7	0.0
CCN(CC)c1ccc(C=C2C(=O)N(C)C(=S)N(C)C2=O)o1	0.4	28.7	-17.8	20.0	/
Clc1cnc(Oc2ccc(Oc3ncc(Cl)cc3Cl)cc2)c(Cl)c1	21.7	-7.1	622.8*	-1.9	0.1
Cc1ccc(N)c(C(=O)c2ccccc2)c1	3.8	4.4	0.2	6.1	/
SMILES	PolyA inhibitor	NLRP3 yeast inh	SUMO Mot1 rescue	NALP1 inh	Yeast Mot1 SUMO	others
Cc1cc(OCC(=O)N[C@@H](Cc2ccccc2)C(=O)O)c2c3c(c(=O)oc2c1)CCCC3	14.1	14.2	17.9	8.0	/
CCOC(C[n+]1c(-c2ccccc2)cc(C)cc1-c1ccccc1)OCC	-12.5	11.7	-17.6	/	/
C[C@]12CCC3C(CC[C@H]4C[C@@H](O)CC[C@]34C)C1C[C@@H](O)[C@]2(C)O (some centres undefined)	/	50.1*	7.1	/	/	NALP3 confirm=56.8*
C[C@H]1CC[C@@]2(C)[C@@H](CC[C@@H]3[C@@H]2CC[C@]2(C)[C@@H](O)CC[C@@H]32)C1	-9.3	44.1	79.5	/	/
CCN(CC)c1ccc(N=Cc2c(O)n(-c3ccccc3)c(=O)[nH]c2=O)cc1	8.6	10.9	-24.6	/	/
CCCCN1C(=O)NC(=O)C2(Cc3cc(C)ccc3N(C)C2)C1=O (centres undefined)	7.9	-1.7	-8.0	10.5	/
C[C@]12C[C@@H](O)[C@H](O)CC1=CCC1C2CC[C@@]2(C)C1CC[C@@H]2O (some centres undefined)	/	58.3*	-9.3	/	/	NALP3 confirm=55.0*
CCCCn1c(O)c(C(C)=NCc2cccnc2)c(=O)[nH]c1=O	-4.9	14.5	-7.8	/	/
CCOP(=O)(Cc1ccc(C(=O)CC)o1)OCC	4.4	15.7	-7.4	-1.8	/
C[C@]12CCC3C(CC[C@H]4C[C@@H](O)CC[C@]34C)C1CC[C@@]2(O)C(F)(F)F (some centres undefined)	/	55.5*	30.8	/	/	NALP3 confirm=54.8*
Cc1cc[n+](Cc2ccccc2)cc1	1.2	19.5	7.0	/	/
CC(C)COC(=O)c1ccccc1C(=O)OCC(C)C	-5.6	-1.1	-12.6	1.2	/
CCC12CN3CCN(CC(C3)/C1=N/NC(=O)c1ccncc1)C2	5.6	-2.7	506.7*	-1.9	0.7
C#C[C@]1(O)[C@H](O)CC2C3CC[C@H]4C[C@@H](O)CC[C@]4(C)C3CC[C@@]21C (some centres undefined)	/	36.9	3.0	/	/
[N-]=[N+]=NCCN1CCC(O)CCC1=O (centres undefined)	-11.3	23.0	+	7.6	0.4
C[CH2][Hg][S]c1ccccc1C(=O)O	/	97.6*	355.3*	/	/	NALP3 confirm=99.4*;Casp1-ASC yeast=99.6*;NALP3 retest=98.7*
O=Cc1cn(Cc2ccccc2F)c2ccccc12	-29.1	18.0	+	5.9	0.2
CS(=O)(=O)N1CCN(C(=N)N[N+](=O)[O-])CC1	14.1	17.4	2.7	-1.8	/
C[C@]12CC[C@H](O)CC1C(=O)CC1C2CC[C@@]2(C)C1CC[C@@H]2O (some centres undefined)	/	50.0	-7.3	/	/	NALP3 confirm=43.5;Casp1-ASC yeast=50.3*;NALP3 retest=34.1
CN1C2CCC1CC(OC(=O)c1ccc([N+](=O)[O-])cc1)C2 (centres undefined)	4.5	16.4	473.6*	30.8	0.1
CCOP(=O)(OCC)C(NC(=O)c1ccccc1)C(Cl)(Cl)Cl (centres undefined)	13.0	3.0	0.3	15.9	/
